Laboratory results as given in paper PMC7826789 (International Journal of Molecular Sciences, 2021).

Columns and labels:
Details in all cases: Compound Concentration (nM):1000
RET(V804M) = system: RET(V804M)
RET = system: RET
RIOK1 = system: RIOK1
RIOK2 = system: RIOK2
RIOK3 = system: RIOK3
RIPK1 = system: RIPK1
RIPK2 = system: RIPK2
RIPK4 = system: RIPK4
RIPK5 = system: T1, RIPK5
T1 construct: gene DSTYK

ROCK1 = system: ROCK1
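Note: KINOMEscan scanMAX binding as percent activity remaining versus control; lower means stronger binding.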

Compound	Percent Control (RET(V804M))	Percent Control (RET)	Percent Control (RIOK1)	Percent Control (RIOK2)	Percent Control (RIOK3)	Percent Control (RIPK1)	Percent Control (RIPK2)	Percent Control (RIPK4)	Percent Control (RIPK5)	Percent Control (ROCK1)
CCc1ccc(Oc2nccc(-c3c(-c4ccc(F)cc4)ncn3C3CCNCC3)n2)cc1 [SB-242719]	100%	100%	57%	97%	72%	100%	59%	100%	82%	100%
COc1cc2ncn(-c3cc(O[C@H](C)c4ccccc4Cl)c(C(N)=O)s3)c2cc1OC [GSK237701A]	77%	54%	26%	100%	19%	61%	100%	87%	84%	69%
COc1cc(/C=N/Nc2ncnc3[nH]ncc23)ccc1O [GW578748X]	77%	5.9%	47%	8.9%	46%	100%	100%	6.9%	75%	63%
COc1cccc(-c2c[nH]c3c(N/N=C/c4ccncc4)ncnc23)c1 [GW814408X]	100%	85%	49%	76%	66%	100%	41%	13%	100%	79%
NS(=O)(=O)c1ccc(N/N=C2\C(=O)Nc3ccc(Cl)cc32)cc1 [GW280670X]	100%	100%	74%	100%	89%	100%	100%	100%	100%	100%
Cl.O=C(Nc1ccc(Oc2ccc3[nH]c(NC(=O)c4ccccc4)nc3c2)cc1)Nc1cc(C(F)(F)F)ccc1F [GW709042A]	2.7%	0.6%	52%	100%	33%	62%	89%	100%	100%	95%
COc1ccccc1-c1cc(/C=C2\C(=O)Nc3ncc(Br)cc32)cc(Br)c1O [GW442130X]	100%	100%	100%	17%	100%	100%	100%	100%	100%	96%
COc1cccc(-n2ncc3c(N/N=C/c4ccncc4)ncnc32)c1 [GW784752X]	87%	97%	79%	75%	94%	89%	38%	3.9%	100%	74%
COc1ccc2cc(-c3c(-c4ccncc4)nc(-c4ccc(S(C)(=O)=O)cc4C)n3C)ccc2c1 [SB-633825]	97%	72%	22%	92%	78%	34%	81%	61%	75%	78%
COc1ccc2c(-c3ccnc(Nc4cccc(OC(F)(F)F)c4)n3)cnn2n1 [GW810372X]	100%	100%	42%	29%	51%	100%	100%	77%	100%	100%
NS(=O)(=O)c1ccc(N/N=C2\C(=O)Nc3ccc(C(=O)NCCc4c[nH]cn4)cc32)cc1 [GW300660X]	100%	100%	74%	100%	78%	100%	100%	80%	59%	67%
C[C@@H](Oc1cc(-n2cnc3ccc(OC4CCN(C)CC4)cc32)sc1C(N)=O)c1ccccc1Cl [GSK579289A]	84%	99%	13%	91%	34%	89%	87%	33%	93%	87%
NS(=O)(=O)c1ccc(Nc2ncc(-c3ccccc3)o2)cc1 [GW572399X]	100%	100%	73%	100%	89%	100%	100%	100%	94%	85%
Cl.O=C(O[C@H]1CN[C@H](C#Cc2cc3ncnc(Nc4ccc5c(cnn5Cc5ccccc5)c4)c3s2)C1)N1CCOCC1 [GSK200398A]	100%	100%	100%	100%	100%	100%	16%	84%	100%	96%
CN1CCN(C(=O)c2ccc(NC(=O)Nc3ccc(N(C)c4ccnc(Nc5ccc(CS(C)(=O)=O)cc5)n4)cc3)cc2)CC1.Cl [GW830263A]	0.5%	0%	2.2%	21%	0%	100%	94%	57%	5.4%	17%
NS(=O)(=O)c1ccc(N/N=C2\C(=O)Nc3ccc(C(=O)NCc4ccncc4)cc32)cc1 [GW300657X]	84%	92%	62%	77%	63%	89%	100%	72%	47%	64%
COc1cc(C=NNc2ncnc3c2cnn3-c2ccccc2)ccc1O [GW513184X]	100%	44%	32%	45%	16%	96%	50%	9.1%	90%	97%
Cl.c1ccc(Cc2nc3ccc(Nc4ncnc5ccccc45)cc3[nH]2)cc1 [GR269666A]	100%	100%	100%	88%	100%	100%	67%	98%	98%	100%
O=C1Nc2ccc(C(=O)c3ccco3)cc2C1=Cc1cc(Cl)c(O)c(Cl)c1 [GW406108X]	28%	96%	46%	73%	30%	100%	75%	91%	54%	77%
COc1cc(C)c(N(C)C(=O)CN(C)C)cc1Nc1nc(Nc2cccc(F)c2C(N)=O)c2cc[nH]c2n1 [GSK2219385]	71%	87%	73%	74%	74%	95%	100%	74%	88%	100%

Compound	Percent Control (RET(V804M))	Percent Control (RET)	Percent Control (RIOK1)	Percent Control (RIOK2)	Percent Control (RIOK3)	Percent Control (RIPK1)	Percent Control (RIPK2)	Percent Control (RIPK4)	Percent Control (RIPK5)	Percent Control (ROCK1)
CC1=C(C(=O)Nc2ccc3[nH]ncc3c2)C(c2ccc(Cl)c(Cl)c2)CC(=O)N1 (stereo not drawn) [GSK299115A]	89%	76%	99%	100%	86%	77%	72%	78%	99%	0%
Cl.O=S1CCN(Cc2ccc(-c3ccc4ncnc(Nc5ccc(OCc6ccccc6)c(F)c5)c4c3)o2)CC1 [GW576924A]	100%	100%	93%	83%	100%	100%	43%	92%	87%	100%
CC1=C(C(=O)Nc2ccc3[nH]ncc3c2)C(c2ccc3ccccc3c2)CC(=O)N1 (stereo not drawn) [GSK270822A]	66%	28%	74%	100%	88%	97%	90%	68%	96%	–
COc1ccc2[nH]c3c4[nH]c5ccc(OC)cc5c4c4c(c3c2c1)C(=O)NC4=O [GW296115X]	21%	41%	58%	89%	100%	90%	60%	83%	27%	72%
CC(C)COC(=O)c1ccc2c(c1)/C(=C/Nc1ccc(S(N)(=O)=O)cc1)C(=O)N2 [GW416981X]	26%	100%	21%	100%	15%	100%	100%	100%	48%	36%
CCn1c(-c2nonc2N)nc2c(C#CC(C)(C)O)nc(OCCNC)cc21.Cl [GSK949675]	100%	96%	100%	91%	100%	100%	100%	100%	99%	57%
COC(=O)Nc1nc2ccc(Oc3ccc(NC(=O)Nc4cc(C(F)(F)F)ccc4F)cc3)cc2s1.Cl [GW693917A]	0.5%	0.1%	62%	100%	54%	45%	25%	76%	100%	79%
Nc1ncnc2occ(-c3ccc(NC(=O)Nc4cc(C(F)(F)F)ccc4F)cc3)c12 [GW770249X]	0.1%	0%	56%	100%	44%	26%	100%	100%	80%	84%
O=C(Nc1n[nH]c2nc(-c3ccc(O)cc3)c(Br)cc12)C1CC1 [SB-725317]	96%	100%	55%	82%	56%	100%	100%	90%	100%	100%
CCS(=O)(=O)c1ccc(OC)c(Nc2ncc(-c3cccc(F)c3)o2)c1 [GW621970X]	100%	67%	94%	71%	100%	85%	57%	100%	100%	96%
Cc1cc(O)cc(C)c1/C=C/c1cncc(C(N)=O)c1 [GW435821X]	100%	100%	99%	100%	93%	100%	21%	100%	93%	100%
COc1ccc(COc2ccc(Cc3cnc(N)nc3N)cc2OC)cc1 [GW632580X]	100%	100%	56%	100%	65%	95%	98%	84%	97%	100%
C/C(Nc1ccc(S(N)(=O)=O)cc1)=C1/C(=O)Nc2ccccc21 [GW335962X]	100%	96%	82%	100%	69%	96%	83%	86%	48%	83%
COc1cc(N2CCN(C(C)C)CC2)ccc1Nc1nc(Nc2ccc(F)cc2C(=O)NC[C@@H](O)CO)c2cc[nH]c2n1 [GSK1392956A]	88%	85%	66%	27%	79%	76%	100%	84%	25%	87%
CCS(=O)(=O)c1ccc(OC)c(Nc2ncc(-c3cccc(OC)c3)o2)c1 [GW580509X]	75%	55%	100%	82%	98%	100%	88%	90%	91%	100%
NS(=O)(=O)c1ccc(N/N=C2\C(=O)Nc3ccc(-c4cnco4)cc32)cc1 [GW276655]	92%	82%	27%	69%	51%	76%	84%	87%	68%	8.8%
CN(C)c1cc2c(Nc3ccc4c(cnn4Cc4ccccc4)c3)ncnc2cn1 [GW282974X]	89%	86%	98%	100%	100%	53%	27%	74%	90%	100%
CN(C)CCNC(=O)Nc1ccc(N(C)c2ccnc(Nc3ccc(CS(C)(=O)=O)cc3)n2)cc1.Cl [GW830900A]	86%	60%	9.5%	90%	17%	99%	94%	60%	32%	9.4%
COc1cc2ncnc(Nc3ccc4c(cnn4Cc4ccccc4)c3)c2cc1OC.Cl [GW282449A]	100%	75%	97%	88%	100%	100%	27%	100%	71%	94%
Cl.O=C(Nc1ccc(Oc2ccc3[nH]c(NC(=O)c4ccco4)nc3c2)cc1)Nc1cc(C(F)(F)F)ccc1F [GW683134A]	0.4%	0%	64%	98%	40%	21%	48%	100%	100%	73%
